M1 ag parental – counter-screen for M1 agonists: effect in parental CHO-K1 cells. 0.48% of 360,000 active. Fluo-8 calcium fluorescence; scaled to maximal ATP response, vehicle zero. activation, % at 3 µM; in the data active means activation above about 15%;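 further: untransfected CHO-K1 host cells lacking M1 receptor as counterscreen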
TMEM16A act – TMEM16A chloride channel activators or potentiators, primary screen, cell-based, HTS | HEK293 TMEM16A/YFP-H148Q/I152L, iodide quench fluorescence; hits give low values | B-score at 10 µM | 0.3% of 340,000 active;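 active means fluorescence-ratio B-score plate-corrected deviation score at least 3 library SD below zero, with starting fluorescence score within 5 deviations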;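 further: channel opened by trigger with iodide after compound preincubation; score built on the fluorescence ratio of max minus min over baseline; more negative score means more quench and so TMEM16A activation or potentiation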
CHO-K1 Ca antag – M1 antagonist counterscreen hit in parental CHO-K1 cells. ATP-induced calcium, Fluo-8 fluorescence. inhibition, % at 3 µM. 0.6% of 360,000 active;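 active means inhibition above a per-plate cutoff, the plate's mean sample inhibition plus 3 SD, cut at about 24% in these data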;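 further: 0% = DMSO plus EC80 ATP and 100% = DMSO alone without ATP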
M1 PAM parental – nonselective calcium activators in parental CHO-K1 cells, primary screen, counter-screen for M1 PAM project, cell-based, Fluo-8 calcium fluorescence, full deck, 1536-well | ATP EC20; 0% at ATP EC20, 100% at ATP max | activation, % at 3 µM | AID 602247, 2012 | 0.02% of 360,000 active;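 active means activation above the run cutoff, the mean activation of all test compounds plus 3 SD, cut at about 40% in these data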;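 further: peak over basal fluorescence ratio in a 140 s read after ATP addition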
NTR1 ag – agonists of human NTR1, primary screen, imaging, U2OS cells, beta-arrestin-GFP, high content | NTR1-U2OS beta-arrestin-GFP spot imaging, agonist mode | activation, % at 20 µM | 0.17% of 330,000 active | AID 493036, 2011;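 active means activation at or above 40% of the spot to cytoplasm intensity ratio, with at least 20 cells analyzed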;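 further: 0% = DMSO without peptide and 100% = 100 nM NTR1 peptide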
Target sequence (P30989 whole entry, looked up): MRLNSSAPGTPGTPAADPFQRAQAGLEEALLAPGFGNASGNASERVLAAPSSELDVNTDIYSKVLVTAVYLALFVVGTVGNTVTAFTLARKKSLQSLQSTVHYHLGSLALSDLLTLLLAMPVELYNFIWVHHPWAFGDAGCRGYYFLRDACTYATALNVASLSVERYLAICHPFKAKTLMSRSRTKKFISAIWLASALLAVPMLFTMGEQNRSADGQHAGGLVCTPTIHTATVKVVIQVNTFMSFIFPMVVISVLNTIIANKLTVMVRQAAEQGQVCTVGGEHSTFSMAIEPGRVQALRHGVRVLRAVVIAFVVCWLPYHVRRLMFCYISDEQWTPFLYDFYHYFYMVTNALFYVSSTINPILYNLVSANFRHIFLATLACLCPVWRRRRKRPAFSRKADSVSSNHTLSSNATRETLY
TMEM16A inh – TMEM16A chloride channel inhibitors, primary screen, cell-based, HTS | Anoctamin-1 (Mus musculus), Q8BHY3 | HEK293 TMEM16A/YFP iodide influx fluorescence, ionomycin | normalized B-score (activity score, 25-100; higher = stronger inhibition) at 10 µM | 1.2% of 310,000 active;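 active means ratio plate-corrected score three or more library SD toward inhibition, starting fluorescence score within five deviations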;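 further: score derived from kinetic fluorescence span divided by baseline fluorescence per well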
Active calls of the source: *; i = inactive; . = not tested or not shown. Rows were chosen to be rich in hits. Some 2.2% of all compounds tested hit in one or more screens of this group.

SMILES	M1 ag parental	TMEM16A act	CHO-K1 Ca antag	M1 PAM parental	NTR1 ag	TMEM16A inh
OC(c1cc(-c2cccc(Cl)c2)nc2ccccc12)C1CCCCN1 (stereo not given)	27*	i	15	12	.	.
CCC(CC)C(=O)Nc1cc(C)cc(C)c1	1	i	3	-4	-1	i
Clc1cccc(Cl)c1/C=C/c1nc2ccccc2[nH]1	0	i	-10	-14	15	25*
Oc1ccc(Br)cc1-c1cc(-c2ccccc2F)[nH]n1	0	i	26*	-4	7	i
COc1ccc(CN(C)c2ccc(S(=O)(=O)N3CCN(C)CC3)cc2[N+](=O)[O-])cc1OC	16*	i	31*	-11	2	.
O=C1NC(Cc2ccc(O)cc2)c2nc3ccc(Br)cc3c(=O)n2-c2ccc(Cl)cc21 (stereo not given)	.	.	.	.	3	.
Cc1ccc(NC(=S)Nc2ccc(Br)cc2)cc1	2	i	35*	-5	2	i
COc1cccc(CN(C)CC(=O)Nc2cccc(S(=O)(=O)N(C)c3ccccc3)c2)c1OC	5	i	-17	-5	.	.
O=C(c1cccc(S(=O)(=O)N2CCN(c3ccccc3)CC2)c1)N1CCCC(C(F)(F)F)C1 (stereo not given)	4	i	-11	6	2	25*
CCCN1CCN(C(=O)CCS(=O)(=O)c2cc3c(cc2Cl)NC(=O)CO3)CC1	0	i	26*	-11	-1	i
COc1ccc(S(=O)(=O)Nc2cc(S(=O)(=O)N3CCOCC3)ccc2OC)cc1	2	i	-12	20	-2	.
CC(=O)OCc1ccc(C2=CC(=O)CC(C)(C)C2=O)cc1	0	.	24*	-13	.	.
c1ccc2c(c1)CCN2CCN1CCc2ccccc21	0	-17*	-8	17	1	i
COc1ccccc1N=C1NC(=O)/C(=C/c2ccc(N(C)C)cc2)S1	32*	i	29*	0	-3	i
OC[C@@H]1CN(Cc2cccs2)C[C@H](n2cnc3c(N4CCCC4)ncnc32)O1	1	.	22	-8	.	.
O=C(Nc1nc(-c2ccccc2)cs1)C1CCCO1 (stereo not given)	2	i	-18	13	0	i
Cc1cccc(NC(=O)c2nc[nH]c2C(=O)N[C@@H](C)C(=O)OC(C)(C)C)c1	1	i	-14	23	12	i
CCOc1c(OC(C)=O)ccc(/C=C/c2ccc3cccc(OC(C)=O)c3n2)c1[N+](=O)[O-]	2	i	-6	11	18	i
CCOC(=O)C1CCN(S(=O)(=O)c2ccc3[nH]c4c(c3c2)CCCC4)CC1	16*	i	10	7	5	i
N#Cc1c(NC(=O)c2ccccc2)sc2c1CCCCC2	0	i	5	8	10	i
N#Cc1c(Cl)nsc1NC(=O)c1ccccc1	14	i	21	4	0	100*
CCNc1ncnc2c1cnn2C1CCCCO1 (stereo not given)	0	i	2	-2	.	.
CC(=O)Nc1ccc(C(=O)OCC(=O)N(c2ccccc2)C2CCS(=O)(=O)C2)cc1 (stereo not given)	0	i	2	6	0	.
O=c1c2cc(Cl)ccc2nc(-c2ccc(Cl)c(Cl)c2)n1O	0	i	-19	20	31	100*
Cc1cccc(C=Nc2ccc3c4c(cccc24)CC3)c1O	15*	i	25*	-14	-2	i
SMILES	M1 ag parental	TMEM16A act	CHO-K1 Ca antag	M1 PAM parental	NTR1 ag	TMEM16A inh
O=C(NCc1cccnc1)c1csc([C@@H]2C[C@H](O)[C@@H](CO)O2)n1	0	.	20	-15	.	.
COc1cc(C2CC(=O)C=C(O)C2)cc(OC)c1OC (stereo not given)	-1	i	25*	-8	-2	i
CNc1snc(C)c1C(=O)OC(C)C(=O)Nc1ccc(F)cc1 (stereo not given)	6	i	-9	6	-2	.
Nc1[nH]c(C(=O)c2ccccc2)c(-c2ccc(Br)cc2)c1C(=O)c1ccc(Br)cc1	1	.	-26	13	.	.
Cc1cc(OCC(=O)Nc2ccc(S(=O)(=O)N3CCN(C)CC3)cc2)ccc1Br	18*	i	5	-2	2	i
CCN1/C(=C\C(=S)Nc2ccccc2)Sc2ccccc21	1	i	-12	8	3	i
CCC1=NN(C(=O)C(=O)Nc2ccc(Br)cc2)C(O)(C(F)(F)F)C1 (stereo not given)	3	i	-10	5	0	i
Cc1ccc(-c2noc(CSc3nnc(-c4ccncc4)n3-c3ccc(C)cc3)n2)cc1	2	i	-6	19	1	i
CC(=O)Oc1ccc(C(=O)Nc2cccc(-c3nnc(-c4ccco4)o3)c2)cc1	24*	i	1	7	0	i
CCCCn1c(SCC(=O)c2cc(OC)ccc2OC)nc2cc(S(N)(=O)=O)ccc21	0	i	0	4	-3	i
COc1ccc(CCn2nnnc2C(CC(C)C)N2CCN(c3ncccn3)CC2)cc1OC (stereo not given)	-1	i	37*	-12	-1	i
O=c1c2cc([N+](=O)[O-])ccc2nc(CN2CCN(c3ccccn3)CC2)n1-c1ccccc1F	5	i	-2	12	4	i
CC(C)(C)S(=O)N1Cc2cc(C(=O)N3CCc4ccccc4C3)nc(-c3cccc(-c4ccncc4)c3)c2[C@H]1CCO (stereo not given in full)	1	.	-2	18	.	.
CC[n+]1c(/C=C/c2ccc(N(C)C)cc2)ccc2ccccc21	0	i	13	-4	.	i
CCOc1cc(N2CCOCC2)c(OCC)cc1NC(=O)c1cc(S(=O)(=O)N2CCOCC2)ccc1F	0	i	3	-14	2	.
COc1ccc(CC(=O)NNC(=O)CSc2ccc(C)cc2)cc1	0	-7.1*	0	-6	-1	i
COc1ccc(CNS(=O)(=O)NCc2ccc(C)cc2)cc1OC	19*	i	15	3	-1	i
Cc1cccc(NNC(=S)Nc2ccccc2)c1	-1	.	25*	-11	.	.
NC(=S)Cc1nc(-c2ccccc2)cs1	2	i	32*	-10	5	i
CCOC(=O)c1c(NC(=O)COC(=O)c2cnccn2)sc(C)c1C	-1	i	-4	16	0	.
